Laboratory results published in the supplement of paper PMC6607015.
Where a name gives a salt, the structure may show the parent alone.

How the values were obtained:
Conditions in all cases: compound concentration in added solution (µM; 5 µl added to 20 µl cells): 10; 18 h
A431 [1] = test: LBPA endosome anti-LBPA integrated intensity (sum per cell), Z-score; higher = more LBPA staining
How it was run: (§1)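 After 18 h on 5 µl of 10 µM compound solution in duplicate 384-well imaging plates, HeLa MZ or A431 cells, seeded at 3,500 per well in 20 µl, were fixed with 4% PFA. They were then labelled with 6C4 anti-LBPA antibody, filipin, propidium iodide and CellTracker green, and four 20× fields were recorded per well. Integrated LBPA or filipin intensity per cell, whole-cell or within LBPA endosomes, came from MetaXpress segmentation and was normalised to Z-scores in AcuityXpress.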

HeLa MZ [2] = test: as above
How it was run: as §1

A431 [3] = test: whole-cell filipin (free cholesterol) integrated intensity, Z-score; higher = more cholesterol staining
How it was run: as §1

HeLa MZ [4] = test: as above
How it was run: as §1

A431 [5] = test: filipin (cholesterol) integrated intensity within LBPA endosomes, Z-score; higher = more cholesterol in LBPA endosomes
How it was run: as §1

HeLa MZ [6] = test: as above
How it was run: as §1

Row | Compound | LBPA endosome anti-LBPA integrated intensity (z-score) (A431 [1]) | LBPA endosome anti-LBPA integrated intensity (z-score) (HeLa MZ [2]) | whole-cell filipin (z-score) (A431 [3]) | whole-cell filipin (z-score) (HeLa MZ [4]) | filipin (z-score) (A431 [5]) | filipin (z-score) (HeLa MZ [6])
1 | CC(CNC1CCCCC1)OC(=O)c1ccccc1 (stereo not given) [Hexylcaine hydrochloride] | -0.125 | -0.0338 | -0.478 | -0.747 | -0.345 | -0.436
2 | O=C(O)Cc1ccc(-c2ccccc2)cc1 [Felbinac] | -0.537 | -0.83 | -0.402 | -0.285 | -0.525 | -0.491
3 | CCS(=O)(=O)CCn1c([N+](=O)[O-])cnc1C [Tinidazole] | -0.319 | -0.148 | -0.195 | -0.143 | -0.394 | -0.524
4 | CNCCC=C1c2ccccc2C=Cc2ccccc21 [Norcyclobenzaprine] | 3.26 | 2.08 | 1.91 | 1.02 | 3.06 | 3.6
5 | Nc1nc(=O)c2nc(CNc3ccc(C(=O)N[C@@H](CCC(=O)O)C(=O)O)cc3)cnc2[nH]1 [Folic acid] | -0.628 | -1.15 | -0.811 | -0.635 | -0.597 | -0.671
6 | O=C(NCC(O)CO)c1c(I)c(C(=O)NCC(O)CO)c(I)c(N(CCO)C(=O)CO)c1I (stereo not given) [Ioversol] | -0.561 | -1.26 | -0.43 | -0.621 | -0.499 | -0.701
7 | OCc1cc(C(O)CNCCCCCCOCCCCc2ccccc2)ccc1O (stereo not given) [Salmeterol] | 2.65 | 2.85 | 3.59 | 2.48 | 1.61 | 2.18
8 | C[C@]12CCC(=O)C=C1C=C[C@@H]1[C@@H]2CC[C@@]2(C)[C@H]1CC[C@@]21CCC(=O)O1 [Canrenone] | -0.209 | 1.1 | 0.452 | 1.37 | -0.0815 | 0.168
9 | CN(C)CCCO[C@@H]1[C@H]2OC(C)(C)O[C@H]2O[C@@H]1[C@H](O)CO [Amiprilose hydrochloride] | -0.365 | -0.384 | -0.0258 | -0.369 | -0.415 | -0.492
10 | C=CC(N)CCC(=O)O (stereo not given) [Vigabatrin] | -0.513 | -0.602 | -1.01 | -0.729 | -0.566 | -0.59
11 | COc1cc2nc(N3CCN(C(=O)c4ccco4)CC3)nc(N)c2cc1OC [Prazosin hydrochloride] | 2.82 | 1.41 | 1.2 | 0.626 | 0.829 | 0.146
12 | CCCNC(=O)NS(=O)(=O)c1ccc(Cl)cc1 [Chlorpropamide] | -0.658 | -1.65 | -0.845 | -0.558 | -0.591 | -0.571
13 | Cc1ccnc(NS(=O)(=O)c2ccc(N)cc2)n1 [Sulfamerazine] | -0.529 | -1.13 | -0.353 | -0.0674 | -0.45 | -0.567
14 | CCCCc1nc(Cl)c(CO)n1Cc1ccc(-c2ccccc2-c2nnn[nH]2)cc1 [Losartan] | -0.107 | -0.132 | 0.421 | -0.132 | -0.313 | -0.537
15 | C[C@H]1[C@H](NC(=O)/C(=N\OC(C)(C)C(=O)O)c2csc(N)n2)C(=O)N1S(=O)(=O)O [Aztreonam] | -0.461 | -0.629 | -0.642 | -0.428 | -0.521 | -0.607
16 | CN1CCC(=C2c3ccccc3C=Cc3ccccc32)CC1 [Cyproheptadine hydrochloride] | 2.41 | 0.629 | 1.01 | -1.18 | 2.25 | 0.976
17 | C#C[C@]1(O)CC[C@H]2[C@@H]3CCC4=CC(=O)CC[C@@H]4[C@H]3CC[C@@]21C [Norethindrone] | -0.462 | -0.0403 | -0.665 | -0.306 | -0.425 | -0.487
18 | CN(C)CCOC(=O)C(c1ccccc1)C1(O)CCCC1 (stereo not given) [Cyclopentolate hydrochloride] | -0.331 | 0.664 | 0.119 | -0.332 | -0.39 | -0.209
19 | Clc1ccc(Nc2nnc(Cc3ccncc3)c3ccccc23)cc1 [Vatalanib] | -0.715 | -0.947 | -0.382 | -0.477 | -0.573 | -0.345
20 | CCCOc1ccccc1-c1nc2[nH]nnc2c(=O)[nH]1 [Zaprinast] | -0.577 | -0.755 | -0.471 | 0.00218 | -0.519 | -0.401
